From PubChem BioAssay AID1159580 (chemical genetic matrix, 2015)
Several values for one entry are separate records, joined by “and”; a condition that tells them apart may be missing. Equal values may be shown once. About 2,000 (36%) of roughly 5,500 compounds were called active. Not shown: some 18% with an inconclusive outcome. Cut-off read from the data, not from the text of the source: active = normalized growth mostly below about 0.91 (no sharp cut-off); inconclusive = no clear call, values can overlap the other calls; inactive = mostly above about 0.92. This is one part of the list.

Assay: chemical genetic growth profiling, strain panel (AID 1159580);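 note: tested at 20 µM; growth read once vehicle control cultures reached saturation at 30 °C; 1 = growth at the plate median or of vehicle wells; lower values mean less growth of the strain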
Settings: S. cerevisiae deletion strains, growth OD

Measured: normalized growth

O=C1O[C@@H](CO)[C@H](O)[C@@H](O)[C@@H]1O
inactive: locus YAL021C, strain ccr4, active compounds read low 0.997 | locus YAL026C, strain drs2, active compounds read low 1.03 | locus YAL030W, strain snc1, active compounds read low 1.01 | locus YBL061C, strain skt5, active compounds read low 1.03 | locus YBR009C, strain hhf1, active compounds read low 1.01 | locus YBR021W, strain FUR4, active compounds read low 0.999 | locus YBR023C, strain chs3, active compounds read low 1.02 | locus YBR171W, strain sec66, active compounds read low 1.03 | locus YBR229C, strain ROT2, active compounds read low 1 | locus YBR231C, strain swc5, active compounds read low 1.08 | locus YBR279W, strain paf1, active compounds read low 1.01 | locus YCL011C, strain gbp2, active compounds read low 1.02 | locus YCL016C, strain dcc1, active compounds read low 1.01 | locus YCL029C, strain bik1, active compounds read low 0.99 | locus YCL061C, strain MRC1, active compounds read low 1.01 | locus YCL069W, strain vba3, active compounds read low 1.03 | locus YCR088W, strain abp1, active compounds read low 1.02 | locus YDL005C, strain med2, active compounds read low 1.03 | locus YDL035C, strain GPR1, active compounds read low 1.01 | locus YDL040C, strain nat1, active compounds read low 1.03 | locus YDL074C, strain BRE1, active compounds read low 0.974 | locus YDL101C, strain DUN1, active compounds read low 1.01 | locus YDL134C, strain PPH21, active compounds read low 1.01 | locus YDL185W, strain tfp1, active compounds read low 1 | locus YDL192W, strain arf1, active compounds read low 1.01 | locus YDR001C, strain nth1, active compounds read low 1.03 | locus YDR069C, strain doa4, active compounds read low 1.02 | locus YDR101C, strain arx1, active compounds read low 0.946 | locus YDR137W, strain rgp1, active compounds read low 1.04 | locus YDR150W, strain NUM1, active compounds read low 1 | locus YDR159W, strain sac3, active compounds read low 1 | locus YDR162C, strain NBP2, active compounds read low 1.02 | locus YDR195W, strain ref2 0.99 | locus YDR297W, strain sur2, active compounds read low 1.02 | locus YDR318W, strain mcm21, active compounds read low 1.01 | locus YDR334W, strain swr1, active compounds read low 1.03 | locus YDR335W, strain msn5, active compounds read low 1.01 | locus YDR388W, active compounds read low 1.01 | locus YDR392W, strain spt3, active compounds read low 1.06 | locus YDR502C, strain sam2, active compounds read low 1 | locus YEL003W, strain gim4, active compounds read low 1.02 | locus YEL037C, strain rad23, active compounds read low 1.01 | locus YEL061C, strain CIN8 (second series), active compounds read low 1.03 | locus YEL061C, strain CIN8, active compounds read low 1 | locus YER015W, strain faa2, active compounds read low 1.02 | locus YER016W, strain bim1, active compounds read low 1.03 | locus YER110C, active compounds read low 1.01 | locus YER111C, strain swi4, active compounds read low 1.01 | locus YER155C, strain BEM2 (second series), active compounds read low 1.06 | locus YER155C, strain BEM2, active compounds read low 1.01 | locus YER167W, strain BCK2, active compounds read low 1.01 | locus YFR010W, strain ubp6, active compounds read low 1.01 | locus YGL078C, strain dbp3, active compounds read low 1.01 | locus YGL086W, strain mad1, active compounds read low 0.983 | locus YGL167C, strain pmr1, active compounds read low 1.02 | locus YGL173C, strain kem1, active compounds read low 1.05 | locus YGL227W, strain vid30, active compounds read low 1.03 | locus YGL240W, strain doc1, active compounds read low 1.04 | locus YGL248W, strain PDE1, active compounds read low 0.996 | locus YGL253W, strain hxk2, active compounds read low 1.03 | locus YGR135W, strain pre9, active compounds read low 1.05 | locus YGR229C, strain SMI1, active compounds read low 0.997 | locus YGR252W, strain gcn5, active compounds read low 1.06 | locus YHR013C, strain ard1, active compounds read low 1.08 | locus YHR027C, strain rpn1, active compounds read low 1.02 | locus YHR030C, strain SLT2, active compounds read low 1 and 0.985 | locus YHR079C, strain IRE1 (second series), active compounds read low 1 | locus YHR079C, strain IRE1, active compounds read low 0.979 | locus YHR094C, strain hxt1, active compounds read low 1.01 | locus YHR129C, strain ARP1, active compounds read low 1.02 | locus YHR142W, strain chs7, active compounds read low 1.02 | locus YHR200W, strain rpn10, active compounds read low 0.998 | locus YIL066C, strain RNR3, active compounds read low 1 | locus YIL073C, strain SPO22, active compounds read low 1.05 | locus YIL125W, strain kgd1, active compounds read low 0.999 | locus YIR030C, strain dcg1, active compounds read low 1 | locus YJL092W, strain hpr5, active compounds read low 1.01 | locus YJL095W, strain BCK1 (second series), active compounds read low 1.02 | locus YJL095W, strain BCK1, active compounds read low 1 and 0.979 | locus YJL115W, strain asf1, active compounds read low 1.02 | locus YJL129C, strain trk1, active compounds read low 1.02 | locus YJL134W, strain LCB3, active compounds read low 1.01 | locus YJL154C, strain vps35, active compounds read low 1.02 | locus YJL164C, strain tpk1, active compounds read low 1.01 | locus YJL166W, strain qcr8, active compounds read low 1.02 | locus YJL168C, strain set2, active compounds read low 0.997 | locus YJL187C, strain SWE1 (second series), active compounds read low 0.989 | locus YJL187C, strain SWE1, active compounds read low 1.02 | locus YJR043C, strain POL32, active compounds read low 0.99
